Assay results taken from paper PMC12136788.
The full ranking holds about 5,800 sequences; the median of “enrichment r” is about 0.54, and the highest 2% start at about 16. The list comes from a sample in which the highest values are over-represented; it also holds similar and randomly drawn sequences.

B1: chr19:42216679:42217007:-|CDS|ENSG00000160570|control|control|control (ssRNA)
RNA: GGGAGUUCUACAGUCCGACGAUCCUUUCUGCUGGAUGAGGCUCCUGGCGCCGCCGGAGGCUUAGCCCGGGCCCGCAGCGGCCUAGAGCUCCUGCUGGAGCUGGAGCGCCGCGGGCAGUGCGACGAGAGCAACCUGCGGCUGCUCAACAGAGGAUUGAGCAUCA
B2: chr1:111117940:111118053:-|3pUTR|ENSG00000156171|unk|total|mutant (ssRNA)
RNA: GGGAGUUCUACAGUCCGACGAUCAGGCUGACAGUAACACUGAUGAAUGCUGAUAAUCAGGAAACAUGAAAGAAGCCAUUUGACCGAUUAUUCUAAAGGAUAUCAUCAAGAAGACUAUUAAAAACACCUAUGCCUAUACUUUUUCAACAGAGGAUUGAGCAUCA
B3: chr8:76983344:76983445:-|CDS|ENSG00000164751|msi1|total|mutant (ssRNA)
RNA: GGGAGUUCUACAGUCCGACGAUCAGCCACCAGUGGCAAAGAAUGCGCUCUAUGUGGAGAGUGGCCCACCAUGCCUCACACCACCGGAUGUGAGCAUAUUUUCUGUUAUUUCUGUGCUAAGAGCCGUUUCUUAUUUGACGUGUACAACAGAGGAUUGAGCAUCA
B4: chr12:101746137:101746238:-|3pUTR|ENSG00000111670|msi1|total|mutant (ssRNA)
RNA: GGGAGUUCUACAGUCCGACGAUCGGUCCGUAAAUUAUUGCAGGCCACCUGUGUCUUUGUCAUACAUUCUUCUUGCUGUUGUUCCGUUUGUUUUUUUUCAAACAACCCUCUAAAAAUGUAAAAACCAUGUUCCGCUUGCAGCUGCAACAGAGGAUUGAGCAUCA
B5: ENSG00000070961:be:win_2001|CDS|ENSG00000070961|bound_else_gene|NA|bound_elsewhere_windowed (ssRNA)
RNA: GGGAGUUCUACAGUCCGACGAUCAAAUGAUAUUGUCACCGGCCUUACAUGCAUUGCUGUUGUGGGGAUUGAAGAUCCUGUGAGACCUGAGGUGCCAGAUGCAAUUAAAAAGUGUCAGAGGGCUGGAAUUACUGUGCGGAUGGUCAACAGAGGAUUGAGCAUCA
B6: ENSG00000145990:stop:overlap|stop_codon|ENSG00000145990|stop_codon|NA|stop_codon (ssRNA)
RNA: GGGAGUUCUACAGUCCGACGAUCUGAGCCCCGCCUACCUGAUCAGCGAGGCCAUGCGCCGCAGCAGGAUGUCCCUCUACUGUUAGCACAGAUUGAGAACCUCGGGGACUUGAGCCUUCUGCAGGGGAUGUCCACAGAGAGGGACAACAGAGGAUUGAGCAUCA

What follows are binders tested against MSI1 full-length (mouse, UniProt Q61474 1-362) (assay: nsRBNS (natural sequence RNA bind-n-seq); RBNS binding buffer (assumed for nsRBNS): 25 mM Tris pH 7.5, 150 mM KCl, 3 mM MgCl2, 0.01% Triton X-100, 500 ug/ml BSA, 20 U/ml SUPERase-In, 4 C; UNK is unkempt and MSI1 is Musashi-1; names of the RNAs are library labels; protein concentration not given here; high values mean tight binding).
MSI1 full-length, sequence (Q61474 whole entry): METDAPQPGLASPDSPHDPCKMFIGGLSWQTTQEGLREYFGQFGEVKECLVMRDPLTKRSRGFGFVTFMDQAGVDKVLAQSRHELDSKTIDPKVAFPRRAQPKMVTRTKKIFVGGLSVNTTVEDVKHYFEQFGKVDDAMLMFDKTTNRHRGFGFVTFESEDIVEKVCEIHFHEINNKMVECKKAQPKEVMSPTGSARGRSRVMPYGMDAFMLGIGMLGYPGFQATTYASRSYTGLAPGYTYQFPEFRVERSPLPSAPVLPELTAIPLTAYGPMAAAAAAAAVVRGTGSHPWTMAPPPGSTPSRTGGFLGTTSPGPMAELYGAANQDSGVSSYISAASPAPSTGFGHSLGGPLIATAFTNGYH

Binder	binding signal
B1	0.233 enrichment R
B2	0.337 enrichment R
B3	0.344 enrichment R
B4	0.343 enrichment R
B5	0.416 enrichment R
B6	0.305 enrichment R
